Max response data for eleven molecules are collected here from PubChem BioAssay (NCATS).

Results filed as inconclusive are left out. Activity calls are given as the source filed them. Calls come from the whole dose curve; as a rule, active = well fitted inhibition curve with a large enough effect; inconclusive = small, poorly fitted or top-dose-only effect; inactive = flat fitted curve, though single readings scatter.
% is set by controls: 0 for no effect and ±100 for the full control effect.

This test relates to KB-3-1. The test is described as follows: Cytotoxic Profiling of Annotated Libraries Using Quantitative High-Throughput Screening (AID 1296008). Note: nearly all actives have a fitted effect of over 60% in size. The following applies: Five cell lines viability, CellTiter-Glo ATP luminescence, 48-72 h; max response: active compounds read low. Summed up: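 Cells exposed to compounds for 48 or 72 hr at 37 degrees Celsius. Viability read as ATP-coupled luminescence with CellTiter-Glo after 10 min at room temperature.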
(In general: ATP-based viability assays read luminescence as a measure of living cells.)
Take `O=C1CCC(c2ccccc2)(C2CCN(Cc3ccccc3)CC2)C(=O)N1` (stereo unspecified): the max response was 17.5% (inactive).
The value for `CN(C)C=Nc1c(I)cc(I)c(CCC(=O)O)c1I` was 0.601% (inactive); that for `NC(=O)Oc1ccc(Cc2ccccc2)cc1` was 11.9% (inactive); that for `CN[C@@H]1[C@@H](O[C@H]2O[C@H](CO)[C@@H](N)[C@H](O)[C@H]2O)O[C@H]2C[C@@H](N)[C@@H](O[C@H]3[C@H](O)[C@@H](O)[C@H](N)C[C@@H]3N)O[C@@H]2[C@@H]1O` was 9.56% (inactive).
The value for `Cc1ccc(S(=O)(=O)NCl)cc1` was 2.64% (inactive); that for `COc1ccc(C(=O)c2ccc(C)cc2)c(O)c1` was 4.04% (inactive); that for `Cc1ncc(C[n+]2csc(CCO)c2C)c(N)n1` was -14.6% (inactive).
Take `CC(CN(C)C)CN1c2ccccc2Sc2ccc(C(F)(F)F)cc21` (stereo unspecified): the max response is -6.33% (inactive).
Turning to `C[Se]CC[C@H](N)C(=O)O`, the max response was 0.415% (inactive).
`O=C(O)CN(CC(=O)O)CC1=CC2C(=CC1=O)Oc1cc(O)c(CN(CC(=O)O)CC(=O)O)cc1C21OC(=O)c2ccccc21` (stereo unspecified): the max response is -3.16% (inactive).
Under `CC(O)[C@@H]1NC(=O)[C@H](Cc2ccccc2)NC(=O)[C@H](C(C)O)NC(=O)[C@H](CCCCN)NC(=O)[C@H](Cc2c[nH]c3ccccc23)NC(=O)[C@H](Cc2ccccc2)NC(=O)[C@H](Cc2ccccc2)NC(=O)[C@H](CC(N)=O)NC(=O)[C@H](CCCCN)NC(=O)[C@@H](NC(=O)CNC(=O)[C@H](C)N)CSSC[C@@H](C(=O)O)NC(=O)[C@H](CO)NC1=O` (stereo partly specified) stands -3.89% (inactive).
